Measurements published in PubChem BioAssay (Tox21).
Inconclusive results are not listed. A call without a number means that no potency is given here. Activity calls are given as the source filed them. Calls come from the whole dose curve.

Test: qHTS assay for small molecule agonists of the antioxidant response element (ARE) signaling pathway - cell viability counter screen (AID 743203); note: nearly all actives have a fitted effect of over 55% in size
Conditions: ARE-bla HepG2 viability, CellTiter-Glo luminescence, 16 h; series mostly up to 73.3 µM
From the text: National Center for Advancing Translational Sciences [NCATS]
NIH Chemical Genomics Center [NCGC]
U.S. Environmental Protection Agency [EPA]
National Institutes of Environmental Health Sciences [NIEHS]
National Toxicology Program [NTP]
U.S. Food and Drug Administration [FDA]
Oxidative stress has been implicated in the pathogenesis of a variety of diseases ranging from cancer to neurodegeneration. The antioxidant response element (ARE) signaling pathway plays an important role in the amelioration of oxidative stress. The CellSensor ARE-bla HepG2 cell line (Invitrogen) can be used for analyzing the Nrf2/antioxidant response signaling pathway. Nrf2 (NF-E2-related factor 2) and Nrf1 are transcription factors that bind to AREs and activate these genes. The CellSensor ARE-bla Hep G2 cell line contains a beta-lactamase reporter gene under control of the Antioxidant Response Element (ARE) stably integrated into HepG2 cells. The activation of the report gene under culture conditions can be detected by fluorescence intensity. This cell line has been used to screen the Tox21 10K compound library to identify agonists that induce oxidative stress. The cytotoxicity of the Tox21 compound library against the ARE-bla cell line was tested in parallel by measuring the cell viability using CellTiter-Glo assay (Promega, Madison, WI) in the same wells.
Tox21 Assay Protocol Summary:
ARE-bla HepG2 cells were dispensed at 2,000 cells/5 ul/well in 1536-well white wall/solid bottom plates using a Multidrop Combi (ThermoFisher Scientific, Waltham, MA) dispenser. After the assay plates were incubated at 37C/5% CO2 for 5 hrs, 23 nL of compounds dissolved in DMSO, positive controls or DMSO only was transferred to the assay plate by a pintool work station (Kalypsys, San Diego, CA). The plates were incubated at 37C/5% CO2 for 16 hrs, followed by addition of 4 ul/well of CellTiter-Glo reagent into the assay plates using a Flying Reagent Dispenser (Aurora Discovery, San Diego, CA). After 30 min incubation at room temperature, the luminescence intensity in the assay plates was measured using a ViewLux (PerkinElmer, Shelton, CT) plate reader.
Potency is the fitted concentration of half-maximal effect.

Structure (SMILES) | Potency
CCOCCn1c(C2CCN(CCc3ccc(C(C)(C)C(=O)O)cc3)CC2)nc2ccccc21 | inactive
CN(C)C(=O)Nc1ccc(Oc2ccc(Cl)cc2)cc1 | inactive
c1ccc(COCc2ccccc2)cc1 | inactive
O=C(/C=C/c1ccccc1)OCCCc1ccccc1 | inactive
O=C(CCCN1CCC(O)(c2ccc(Br)cc2)CC1)c1ccc(F)cc1 | 29.8 µM (active)
CC(=O)[C@H]1CC[C@H]2[C@@H]3C[C@H](C)C4=CC(=O)CC[C@]4(C)[C@H]3[C@@H](O)C[C@]12C | inactive
C=CCOC(=O)/C=C\C(=O)OCC=C | inactive
CCNC(=O)N1CCN(CCCC(c2ccc(F)cc2)c2ccc(F)cc2)CC1 | inactive
Fc1ccccc1[C@@H](F)COC1CCC(Nc2ncnc3[nH]ncc23)CC1 (stereo not given in full) | inactive
OC/C(Br)=C(\Br)CO | inactive
C[C@@H]1C[C@H]2[C@@H]3CCC4=CC(=O)C=C[C@]4(C)[C@@]3(F)[C@@H](O)C[C@]2(C)[C@@]1(O)C(=O)CO | inactive
CCOC(=O)c1ccccc1C | inactive
Cc1oc(C)c(C(=O)Nc2ccccc2)c1C | inactive
CCCCCC=CCC=CCCCCCCCC(=O)OCC | inactive
N#C/C(=C1\SCC(c2ccccc2Cl)S1)n1ccnc1 (stereo not given) | inactive
CCCCC(CC)C(=O)OCCOCCOCCOCCOC(=O)C(CC)CCCC (stereo not given) | inactive
CC(CCO)CCc1ccccc1 (stereo not given) | inactive
O=C(C(=O)c1ccccc1)c1ccccc1 | inactive
CC(C)CCCC(=O)O | inactive
CC(C)CCCCCOC(=O)CCCCC(=O)OCCCCCC(C)C | inactive

Structure (SMILES) | Potency
Cc1ccnc2ccccc12 | inactive
C=CC(=O)NCOCC(C)C | inactive
Cc1ccc(/C=N/n2c(-c3ccccc3)csc2=S)cc1 | inactive
COc1cc2c(N3CCN(C(=O)Nc4ccc(OC(C)C)cc4)CC3)ncnc2cc1OCCCN1CCCCC1 | inactive
COCC(O)CO (stereo not given) | inactive
CC[C@@H]([C@H](C)O)n1ncn(-c2ccc(N3CCN(c4ccc(OC[C@@H]5CO[C@@](Cn6cncn6)(c6ccc(F)cc6F)C5)cc4)CC3)cc2)c1=O | inactive
NC(=O)N(O)[C@@H]1COc2cc(OCc3ccccc3)ccc21 | inactive
CC(C)CCCCCCOC(=O)CCCCC(=O)OCCCCCCC(C)C | inactive
CCn1nc(C)c2c1C(=O)NCC(c1ccc(O)cc1)=N2 | inactive
CCCCC(CC)COC(=O)COc1ccc(Cl)cc1C (stereo not given) | inactive
CC(Cl)C(Cl)Cl (stereo not given) | inactive
CC1=CC(O)CC(C)(C)C1 (stereo not given) | inactive
CC1=C(/C=C/C(C)=C\C=C\C(C)=C\C(=O)O)C(C)(C)CCC1 | inactive
COC(=O)c1cc(Cl)ccc1NS(=O)(=O)C(F)(F)F | inactive
CC(=O)Nc1ccccc1C | inactive
Cc1c(C(=O)NN2CCCCC2)nn(-c2ccc(Cl)cc2Cl)c1-c1ccc(Cl)cc1 | 23.7 µM (active)
NC(=O)Cn1c(=O)cc(CCN2CCN(c3nccc4sccc34)CC2)c2ccc(F)cc21 | inactive
COc1ccc(CCC(=O)c2c(O)cc(O[C@@H]3O[C@H](CO)[C@@H](O)[C@H](O)[C@H]3O[C@@H]3O[C@@H](C)[C@H](O)[C@@H](O)[C@H]3O)cc2O)cc1O | inactive
CCOC(=O)C(C)Oc1ccc(Oc2nc3ccc(Cl)cc3o2)cc1 (stereo not given) | inactive
CC(C)OCC1CO1 (stereo not given) | inactive
